Source: PubChem BioAssay (Broad Institute)
The entries come from a sample that favours hits as a whole.
Tg IFNy HTS: blocks Toxoplasma gondii growth in the presence of IFN-gamma. activity change, negative = inhibition, % (concentration not given with the values). Toxoplasma gondii growth in IFN-gamma-treated host cells; hits give low values. 69,000 tested, 3.8% active; in the data active = activity change below about -70%, passing the limit was not always enough;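 note: host cells are HeLa cells infected with Toxoplasma gondii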
Of the large screens only hits and unclear results are named; the others gave an inactive call; ! = repeats disagree.

CN(C)C1COC2(CCN(S(=O)(=O)C3CC3)CC2)C1 (centres undefined)	none
CNc1cc(CNC(=O)C2(c3cccc(F)c3)CCOCC2)nc(-c2ccncc2)n1	none
CC(C)n1cnc2c(NCC3CC3)nc(C3CCN(C(=O)c4cccc(F)c4F)CC3)cc21	none
Cc1cc2ncn(CCC(=O)NC(C)c3ccc(N4CCOCC4)cc3)c2cc1C (centres undefined)	none
Cc1cc(C)nc(Nc2ccc(O)cc2)n1	none
CC1(C)C2CC[C@]3(C)C(C(=O)C=C4[C@H]5C[C@@](C)(C(=O)O)CC[C@]5(C)CC[C@]43C)[C@@]2(C)CC[C@@H]1O (some centres undefined)	none
O=S(=O)(c1ccc(F)c(Cl)c1)N1CCC2(CC1)Nc1cc(F)ccc1-n1cccc12	none
COc1cc(C(=O)NCc2ccc(-c3nn(C)cc3-c3ccncc3)cc2)nc(OC)n1	Tg IFNy HTS -102
O=C(c1ccc(-c2ccc(O)cc2)nc1)N1CCC(CCc2ccccc2)CC1	none
CCCNc1nc(-c2ccc(OC)cc2)nc2ccccc12	none
CC1CCN(S(=O)(=O)c2ccc3c(c2)CCC(=O)N3CC(=O)NCc2ccc3c(c2)OCO3)CC1	none
Nc1nc(Sc2cccs2)cc(N2CCOC(C(F)(F)F)C2)n1 (centres undefined)	none
CCOc1ccccc1C(=O)NCCc1sc(-c2ccc(Cl)cc2)nc1C	Tg IFNy HTS -106
CSc1ccc(C2c3[nH]c4ccccc4c3CCN2C(=O)c2cccnc2)cc1 (centres undefined)	none
Cc1ccc(NC(=O)Cn2c(=O)ccc3cc(S(=O)(=O)N4CCC(C)CC4)ccc32)cc1Cl	Tg IFNy HTS -93
O=C(NCc1ccc(Cl)cc1)c1c(O)c2cccnc2n(-c2cccc(F)c2)c1=O	none
CC(C)c1csc(-c2ccc(S(=O)(=O)NCCN3CCCCC3C)s2)n1 (centres undefined)	none
CN(Cc1ccc(C(=O)Nc2ccc3c(c2)CC(=O)N3)cc1)CC1CCCO1 (centres undefined)	none
CCOc1ccc(NC(=O)CN2C(=O)CCc3cc(S(=O)(=O)N4CCCC4)ccc32)cc1	none
O=C(Cn1c(=O)cc(C(=O)N2CCc3ccccc3C2)c2ccccc21)Nc1ccc(F)c(Cl)c1	Tg IFNy HTS -72
COc1ccccc1CNC(=O)CN1C(=O)CCc2cc(S(=O)(=O)N3CCC(C)CC3)ccc21	none
CC1=C(C(=O)Nc2ccc(Cl)cc2)C2(CCN(Cc3ccccc3)CC2)OC1=O	none
C[C@H](CO)N1C[C@H](C)[C@H](CN(C)C(=O)C2CCCCC2)OCCCC[C@H](C)Oc2ccc(NS(=O)(=O)c3ccccc3)cc2C1=O	Tg IFNy HTS -102.2
CC(=O)N1CC2(CCN(C(=O)c3ccc4ncccc4c3)CC2)CC1C(=O)O (centres undefined)	none
CN1CC2(CCCN(C(=O)c3cc(=O)n(-c4ccccc4)[nH]3)C2)OC1=O (centres undefined)	none
COc1ccc(-n2nc(C(=O)O)nc2C)cc1	none
COc1ccc(C2c3[nH]c4ccccc4c3CCN2C(=O)c2ccc(Br)cc2)cc1 (centres undefined)	Tg IFNy HTS -89
COc1cccc(-c2ccc3c(C4CCCN4C(=O)C(F)(F)F)nnn3c2)c1 (centres undefined)	none
COc1cccnc1C(=O)N1CCOC(c2ccc(Cl)c(Cl)c2)C1 (centres undefined)	none
O=C(Cc1ccccc1)Nc1ccc(Cl)cc1	none
COc1cccc(CNC(=O)c2nc(-c3ccc(C)cc3)n3c2CCCCC3)c1	Tg IFNy HTS -108
COc1ccc(N2CCN(C(=O)c3nc(-c4cccc(F)c4)n4c3CCCCC4)CC2)cc1	none
O=C(Cc1ccc(F)cc1)N1CCc2ncnc(C3CC3)c2CC1	none
CCN1CCN(CCNC(=O)c2csc(-c3ccc(N4CCCC4)nc3)n2)CC1	Tg IFNy HTS -81
CCOCC1CC2(COCCN2C(=O)c2ccoc2)CO1 (centres undefined)	none
O=C1CC(c2ccc3cccc(O)c3n2)c2cc3cn[nH]c3cc2N1 (centres undefined)	none
CS(=O)(=O)Nc1ccc2oc3ccccc3c(=O)c2c1	Tg IFNy HTS -92
Cc1ccc2c(c1)CCCN2C(=O)CN1CCCC1c1cc(C)no1 (centres undefined)	none
Clc1cc(Cl)cc(N=c2ssnc2-c2ccccc2Cl)c1	Tg IFNy HTS -90
Cc1ccc(-c2coc(-c3ccc(NC(=O)Nc4ccc(F)cc4F)cc3)n2)cc1	none
Cc1cnn(CC(=O)Nc2cccc(CCc3ccncc3)c2)c1	none
COc1cc(C)c2c(c1)C=CC1C2CCC2(C)C(O)CCC12 (centres undefined)	none
CC(C)(C)OC(=O)N1CCc2[nH]nc(Nc3ccccc3)c2C1	none
Cc1nc(CC2CCCN(S(=O)(=O)c3cn(C)cn3)C2)cc(Nc2ncc(C)s2)n1 (centres undefined)	Tg IFNy HTS -97.5
C=CCN(CC#Cc1ccccc1)Cc1ccncc1	none
O=C(NCc1cccc(Cl)c1)c1c(O)c2cccnc2n(-c2ccccc2)c1=O	Tg IFNy HTS -83.1
